Bioassay records (PubChem BioAssay)
Rows were chosen to be rich in hits. Some 4.8% of all compounds tested hit in one or more screens of this group.
hgDAF12 agonist – activates the H. glycines DAF-12 receptor ligand-binding domain; AID 687014; HEK293 GAL4-hgDAF12 UAS-luciferase reporter, agonist luminescence; normalized to butyrate control; hit rate 1.8% among 370,000; activation, % at 6.8 µM;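 active means activation above a cutoff set at the mean of all screened compounds plus 3 SD, cut at about 10% in these data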;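 further: 0% = DMSO wells and 100% = sodium butyrate wells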
hcDAF12 agonist – H. contortus DAF-12 activation, primary screen. HEK293 hcDAF-12 lit1-tk-luc reporter, luminescence; 0% DMSO, 100% Δ7-dafachronic acid. activation, % at 6.8 µM. hit rate 1.4% among 370,000;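 active means activation above the mean of all tested compounds plus 3 SD, cut at about 5.5% in these data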;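 further: 100% = response to 3 µM Δ7-dafachronic acid high control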
DAX1 inh-1 – inhibits human nuclear receptor DAX1; HEK293 Gal4-DAX1 luciferase reporter, luminescence; inhibition, % at 6.75 µM; P51843; AID 504766; hit rate 0.99% among 340,000;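 active means inhibition above the mean over all tested compounds plus 3 SD, cut at about 4.2% in these data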;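 further: 0% = DAX1-transfected cells with DMSO and 100% = empty-vector control cells with DMSO; inhibition shows as a rise in luminescence from relieved DAX1 repression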
DAX1 inh-2 – DAX1 (NR0B1) inhibition, primary screen; inhibition, % at 6.8 µM; hit rate 1.1% among 370,000; HEK293T StAR-luciferase reporter, SF-1/DAX-1 repression relief;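 active means inhibition above the mean over all tested compounds plus 3 SD, cut at about 3.6% in these data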;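 further: 0% = DAX-1 cells with DMSO and 100% = cells lacking DAX-1 with DMSO; higher inhibition means more luminescence from relief of DAX-1 repression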
ssDAF-12 act – S. stercoralis DAF-12 activation, primary screen | HEK293 ssDAF-12/GRIP1 lit1-tk-luc reporter, luminescence; % of 3 µM dafachronic acid response | activation, % at 6.8 µM | hit rate 1% among 370,000 | AID 652126;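 active means activation above the mean over all tested compounds plus 3 SD, cut at about 0.9% in these data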;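 further: 0% = DMSO-only wells and 100% = 3 µM delta7-dafachronic acid wells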
Rev-erbA mod – Rev-erb alpha (human) modulation; P20393; activity, % at 10 µM; AID 1259318; Rev-erbα–FITC-DNA binding, fluorescence polarization, 90 min; hit rate 0.79% among 370,000;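 active means activity above about 14%, limit read from the data; passing the limit was not always enough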;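 further: 0% = DMSO wells with 35 nM protein and 100% = DMSO wells with 750 nM protein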
LXR ag – counter-screen for hcDAF-12 agonists: agonists of human LXR-beta | activation, % at 6.8 µM | 3,400 tested, under 10 active | AID 743027 | HEK293 Gal4-LXR tk-luc reporter, luminescence, 24 h; normalized: DMSO 0%, positive control 100% | shares compounds with hcDAF12 agonist;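 active means mean percent activation of the reporter above a cutoff set as the average over tested compounds plus their standard deviation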
Target sequence (P55055 whole entry, looked up, the tested form may be a part): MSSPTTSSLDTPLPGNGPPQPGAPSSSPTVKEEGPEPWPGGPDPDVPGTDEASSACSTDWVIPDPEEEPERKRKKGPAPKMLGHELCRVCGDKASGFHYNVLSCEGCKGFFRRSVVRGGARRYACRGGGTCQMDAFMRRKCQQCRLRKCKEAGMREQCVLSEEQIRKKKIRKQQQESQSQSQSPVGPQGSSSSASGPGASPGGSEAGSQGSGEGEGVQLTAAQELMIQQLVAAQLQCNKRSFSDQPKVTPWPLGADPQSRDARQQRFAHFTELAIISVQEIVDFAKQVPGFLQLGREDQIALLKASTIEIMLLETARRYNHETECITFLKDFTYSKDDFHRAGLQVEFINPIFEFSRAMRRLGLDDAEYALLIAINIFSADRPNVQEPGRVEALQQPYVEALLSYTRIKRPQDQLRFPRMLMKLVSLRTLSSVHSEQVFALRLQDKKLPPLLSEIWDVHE
hcDAF12 ag – hcDAF-12 agonism, confirmation assay | hit rate 61% among 3,400 | shares compounds with hcDAF12 agonist | AID 743032 | activation, % at 6.8 µM | HEK293 hcDAF-12 lit1-tk-luc reporter, luminescence; % of Δ7-dafachronic acid response;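 active means mean activation across triplicate tests above the threshold derived from the earlier primary screen, cut at about 5.5% in these data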;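 further: 0% = DMSO only wells and 100% = 3 µM Δ7-dafachronic acid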
Numbers without * were called inactive.

Results for Cc1cccc(/N=C/c2c(O)[nH]c3ccccc23)n1 ?
hgDAF12 agonist: 12*; hcDAF12 agonist: 11*; DAX1 inh-1: 3; DAX1 inh-2: 2; ssDAF-12 act: 1.2*; Rev-erbA mod: 2; LXR ag: 1; hcDAF12 ag: 9.2*

Results for CCOc1ccc(NC(=O)CSc2nccn2Cc2ccco2)cc1 ?
hgDAF12 agonist: 6; hcDAF12 agonist: 2; DAX1 inh-1: 1; DAX1 inh-2: -2; ssDAF-12 act: -1; Rev-erbA mod: -1

What do the screens show for `CCOC(=O)c1ccc(CNC(=O)CSc2nnc(-c3ccncc3)o2)cc1`?
hgDAF12 agonist: -1; hcDAF12 agonist: -3; DAX1 inh-1: -1; DAX1 inh-2: 0; ssDAF-12 act: -1; Rev-erbA mod: -4

Results for Cc1c(C(=O)Nc2ccc(S(=O)(=O)Nc3ncccn3)cc2)oc2ccccc12 ?
hgDAF12 agonist: 1; hcDAF12 agonist: 0; DAX1 inh-1: 2; DAX1 inh-2: 1; ssDAF-12 act: 0; Rev-erbA mod: -7

How did COc1cccc(CC(=O)O[C@@H]2CCC[C@@]3(C(=O)N(Cc4ccccc4)c4ccccc43)[C@H]2NC(=O)CCc2ccccc2)c1 do in these assays?
hgDAF12 agonist: -3; hcDAF12 agonist: -4; DAX1 inh-2: -2; ssDAF-12 act: -2; Rev-erbA mod: 7

What do the screens show for `Cc1nc2cc(-c3ccc(Cl)cc3)nn2c(NCCN(C)C)c1C`?
hgDAF12 agonist: 6; hcDAF12 agonist: 13*; DAX1 inh-1: 2; DAX1 inh-2: 1; ssDAF-12 act: 1.5*; Rev-erbA mod: -4; LXR ag: 0; hcDAF12 ag: 7.5*

Results for CCN(C(=O)C1CCN(c2ncccn2)CC1)c1ccccc1 ?
hgDAF12 agonist: -2; hcDAF12 agonist: 0; DAX1 inh-2: 0; ssDAF-12 act: -2; Rev-erbA mod: -1

What do the screens show for `CN1c2ccsc2/C(=N/Nc2ccc(F)cc2)CS1(=O)=O`?
hgDAF12 agonist: 9; hcDAF12 agonist: 7.1*; DAX1 inh-1: 5.9*; DAX1 inh-2: 2; ssDAF-12 act: 4.7*; Rev-erbA mod: 4; LXR ag: 1; hcDAF12 ag: 9.1*

Results for O=C(NNC(=O)c1cccs1)c1ccncc1 ?
hgDAF12 agonist: 4; hcDAF12 agonist: 2; DAX1 inh-1: 0; DAX1 inh-2: 0; ssDAF-12 act: -1; Rev-erbA mod: 3

What do the screens show for `COc1ccc(-c2cc(-c3ccc(C)cc3)n[nH]2)c(O)c1`?
hgDAF12 agonist: 13*; hcDAF12 agonist: 6.9*; DAX1 inh-1: 5.8*; DAX1 inh-2: 4; ssDAF-12 act: 0; Rev-erbA mod: -4; LXR ag: 1; hcDAF12 ag: 2

Results for CC(C)C[C@@H]1COc2cc(Br)ccc2S(=O)(=O)N1Cc1cn(CCC2OCCCO2)nn1 ?
hgDAF12 agonist: -2; hcDAF12 agonist: 0; DAX1 inh-2: -1; ssDAF-12 act: 0; Rev-erbA mod: 3

What do the screens show for `Clc1ccccc1-c1nc(-c2ccc(Br)o2)no1`?
hgDAF12 agonist: 22*; hcDAF12 agonist: 15*; DAX1 inh-1: 5.6*; DAX1 inh-2: 2; ssDAF-12 act: 3.5*; Rev-erbA mod: 3; LXR ag: 2; hcDAF12 ag: 18*

How did O=C[C@H](O)[C@H]1OC(=O)[C@@H](O)[C@H]1O do in these assays?
Rev-erbA mod: -4

How did N#C/C(=C\c1ccc(N2CCOCC2)o1)c1nc2ccccc2[nH]1 do in these assays?
hgDAF12 agonist: -1; hcDAF12 agonist: 11*; DAX1 inh-1: 3; DAX1 inh-2: 3; ssDAF-12 act: 0; Rev-erbA mod: -1; LXR ag: 2; hcDAF12 ag: 5.9*

How did Nc1nn2cc(-c3ccc(Br)cc3)nc2c2ccccc12 do in these assays?
hgDAF12 agonist: 10; hcDAF12 agonist: 11*; DAX1 inh-1: 2; DAX1 inh-2: 3; ssDAF-12 act: 1.6*; Rev-erbA mod: -3; LXR ag: 1; hcDAF12 ag: 14*

How did CCOC(=O)C1=CCN(S(=O)(=O)c2ccc(F)cc2)C1c1ccccc1 (stereo not given) do in these assays?
hgDAF12 agonist: -1; hcDAF12 agonist: 7.7*; DAX1 inh-2: 0; ssDAF-12 act: -2; Rev-erbA mod: -1; LXR ag: 0; hcDAF12 ag: 1

How did COc1ccc(-c2nc3ccccc3s2)cc1O do in these assays?
hgDAF12 agonist: 4; hcDAF12 agonist: 12*; DAX1 inh-1: -5; DAX1 inh-2: 2; ssDAF-12 act: 0; Rev-erbA mod: 2; LXR ag: 1; hcDAF12 ag: 13*

How did COc1cc2c(cc1NC(=O)C1CCCO1)oc1ccccc12 (stereo not given) do in these assays?
hgDAF12 agonist: 15*; hcDAF12 agonist: 12*; DAX1 inh-1: 1; DAX1 inh-2: 3; ssDAF-12 act: 2.3*; Rev-erbA mod: -3; LXR ag: 1; hcDAF12 ag: 17*

Results for C/C(=N\NC(=O)c1cccc([N+](=O)[O-])c1)c1ccncc1 ?
hgDAF12 agonist: 4; hcDAF12 agonist: 1; DAX1 inh-1: -2; DAX1 inh-2: -1; ssDAF-12 act: 0; Rev-erbA mod: 9

What do the screens show for `COC(=O)C1CN(Cc2ccccc2)CCS(=O)(=O)N1Cc1cn(Cc2ccc(F)cc2)nn1` (stereo not given)?
hgDAF12 agonist: 1; hcDAF12 agonist: -1; DAX1 inh-2: 0; ssDAF-12 act: -1; Rev-erbA mod: 6

Results for O=C1C(Cl)=C(Nc2ccccc2)C(=O)c2ccccc21 ?
hgDAF12 agonist: 3; hcDAF12 agonist: 7.9*; DAX1 inh-1: 2; DAX1 inh-2: 1; ssDAF-12 act: 0; Rev-erbA mod: 3; LXR ag: 0; hcDAF12 ag: 1

What do the screens show for `CCc1ccc2oc(-c3cc(N)ccc3Cl)nc2c1`?
hgDAF12 agonist: 9; hcDAF12 agonist: 14*; DAX1 inh-1: 2; DAX1 inh-2: 2; ssDAF-12 act: 1.3*; Rev-erbA mod: -1; LXR ag: 1; hcDAF12 ag: 9.8*

Results for CCSc1nnc(Cc2cc(=O)[nH]c(=O)[nH]2)n1-c1ccc(F)cc1 ?
hgDAF12 agonist: 0; hcDAF12 agonist: 3; DAX1 inh-1: 1; DAX1 inh-2: 0; ssDAF-12 act: -1; Rev-erbA mod: 0

Results for Clc1ccc(-c2nc3c4ccccc4ccn3c2CC2CCCCC2)cc1 ?
hgDAF12 agonist: 6; hcDAF12 agonist: 6.7*; DAX1 inh-2: 1; ssDAF-12 act: 1.6*; Rev-erbA mod: 3; LXR ag: 0; hcDAF12 ag: 6.7*
